High-throughput results as filed in PubChem BioAssay.
Hits are enriched below; roughly 1.9% of the tested compounds scored in any of these assays.
OPRM1-OPRD1 ag – agonists of human mu-delta opioid receptor heterodimerization; P35372+P41143; cells, OPRM1-OPRD1 heterodimerization, luminescence; activation, % at 9.3 µM; 0.3% of 340,000 active; AID 504326; in the data active = activation above about 18%;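 also: 0% = vehicle-treated cells and 100% = reference agonist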
HTR5A ag ctr – counter-screen for OPRM1-OPRD1 agonists: human HTR5A agonism; P47898; HTR5A agonist assay, luminescence, cell-based; activation, % at 9.3 µM; 0.61% of 340,000 active; in the data active = activation mostly above about 9.5%, no sharp cut-off; inactive = mostly below about 7.6%;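 also: 0% = cells with vehicle only and 100% = reference agonist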
Target sequence (P47898 whole entry, looked up): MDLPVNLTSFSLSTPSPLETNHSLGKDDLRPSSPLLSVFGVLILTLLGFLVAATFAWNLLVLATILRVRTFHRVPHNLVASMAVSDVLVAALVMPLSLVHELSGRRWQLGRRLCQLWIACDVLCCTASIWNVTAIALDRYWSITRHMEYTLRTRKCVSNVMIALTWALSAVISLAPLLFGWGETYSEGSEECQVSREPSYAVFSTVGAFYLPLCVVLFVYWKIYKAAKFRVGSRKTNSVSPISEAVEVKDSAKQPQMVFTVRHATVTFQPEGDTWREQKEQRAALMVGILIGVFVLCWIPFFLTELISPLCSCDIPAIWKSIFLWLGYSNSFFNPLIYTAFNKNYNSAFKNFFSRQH
MsrA inh – bovine MsrA inhibition. purified bovine MsrA, absorbance read-out. inhibition, % at 15.5 µM. 0.75% of 360,000 active; in the data active = inhibition above about 4.5%;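 also: 0% = vehicle wells with enzyme and 100% = reference inhibitor wells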
MOR-DOR inv ag – mu-delta opioid heterodimer inverse agonism; AID 504357; inhibition, % at 9.3 µM; cell-based MOR-DOR heterodimer luminescence; 0.21% of 340,000 active; in the data active = inhibition above about 22%, passing the limit was not always enough;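 also: 0% = cells with DMSO and 100% = wells without cells with DMSO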
bovine MsrA act – activators of bovine methionine sulfoxide reductase A | purified bovine MsrA, absorbance read-out | activation, % at 10.6 µM | 0.3% of 360,000 active; in the data active = activation above about 7.5%;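 also: 0% = vehicle and 100% = reference activator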
HTR5A inv ctr – counter-screen for OPRM1-OPRD1 inverse agonists: human HTR5A inverse agonism; P47898; HTR5A cell line, luminescence; inhibition, % at 9.3 µM; 0.083% of 340,000 active; AID 504634; in the data active = inhibition mostly above about 23%, no sharp cut-off; inactive = mostly below about 18%;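 also: 0% = cells with DMSO and 100% = no-cell wells with DMSO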
* = called active by the depositor; . = not tested or not shown.

SMILES | OPRM1-OPRD1 ag | HTR5A ag ctr | MsrA inh | MOR-DOR inv ag | bovine MsrA act | HTR5A inv ctr
COc1ccc(C(=O)Nc2ccc(N3CCN(Cc4ccccc4)CC3)cc2)cc1 | . | . | 0 | . | -4 | .
COc1ccc(S(=O)(=O)Nc2cccc3ccc(O)cc23)cc1 | 0 | 1 | -1 | -2 | -9 | 6
CC(C)c1cc(C(=O)N2CCCC(N3CCN(c4ccc(F)cc4)CC3)C2)n(C)n1 (stereo not given) | -3 | 10* | 1 | 16 | -1 | -5
COC(=O)NCC(c1cccnc1)N1CCN(c2ccccc2)CC1 (stereo not given) | -1 | -2 | -1 | 6 | -6 | -9
CCC1Nc2ncnc(N3CCOCC3)c2N(Cc2ccc(C)cc2)C1=O (stereo not given) | -1 | 3 | 1 | 8 | -5 | 17
O=C(NCc1ccccc1)[C@@H]1CCCN1C(=O)[C@H]1CCCN1C(=O)c1ccccc1C(F)(F)F | . | . | -1 | . | . | .
COc1ccc(Cc2nc(-c3ccc(-n4cccc4)cc3)no2)cc1OC | 1 | 11* | 1 | -5 | -3 | -32
CCOC(=O)C1=C(C)N(C)C(=S)NC1c1cccc(Cl)c1Cl (stereo not given) | 0 | 10* | 0 | -2 | -4 | -27
COc1ccc(-c2coc3c(C(=O)NCc4ccc(OC)c(OC)c4)cccc23)c(C)c1 | . | . | -1 | . | -1 | .
CN(Cc1ccccc1)C(=O)CCCn1c(=O)[nH]c2cc(Cl)ccc2c1=O | -1 | 13* | 0 | 6 | -9 | 13
CCCCNC(=O)C1CCC(CNS(=O)(=O)c2ccc(C)cc2)CC1 (stereo not given) | -1 | 2 | 0 | 8 | -4 | 10
Cc1ccc(S(=O)(=O)N(C)Cc2ccc(C(=O)NN=C(CC(C)C)CC(C)C)cc2)cc1 | 12 | 1 | 0 | -70 | 2 | -2
O=C(/C=C/c1ccc2c(c1)OCO2)Nc1c(C(=O)O)[nH]c2ccccc12 | -3 | 1 | 4.7* | 15 | -2 | 12
Cc1c(N2C(=O)/C(=C/c3ccccc3)SC2=S)c(=O)n(-c2ccccc2)n1C | -1 | -3 | 4.5* | 6 | -11 | -8
O=C(O)CCC(=O)N1CCN(Cc2ccc3c(c2)OCO3)CC1 | -2 | 12* | 2 | 7 | -12 | -43
CCCCNC(=S)N/N=C/c1ccc(C)s1 | 7 | -6 | 4.7* | -34 | -2 | 13
CC(C)CNS(=O)(=O)c1cc(C(=O)N2CCOCC2)c(Cl)cc1Cl | -2 | 10* | -1 | 7 | -15 | 11
COc1ccc(CNC(=O)COC(=O)c2c(NC(C)=O)sc(C)c2C)cc1 | 0 | 14* | 2 | 0 | 0 | -10
COc1ccc(NC(=O)CN(C)CC(=O)Nc2ccc3c(c2)CCC3)cc1 | -2 | -2 | -1 | 11 | -2 | -10
CCC(CC)c1nnc(NC(=O)CC(C)c2ccccc2)s1 (stereo not given) | 5 | 12* | -1 | -26 | 0 | -39
CCCCC(=O)Nc1ccc(Br)cc1C(=O)O | -1 | 3 | 0 | 4 | -1 | 4
COc1ccccc1NC(=O)OC(C)c1ccc(Cl)cc1 (stereo not given) | 1 | 17* | 1 | -5 | -3 | -49
Cc1cc(C(=O)NN)c2cc(Br)ccc2n1 | 1 | 13* | 0 | -4 | 4 | -41
C[C@@H]1CN([C@@H](C)CO)C(=O)CCCn2cc(nn2)CO[C@H]1CN(C)C(=O)CCC(F)(F)F | . | . | 0 | . | . | .
O=c1cc(CN2CCN(S(=O)(=O)c3ccccc3)CC2)nc2ccc(Cl)cn12 | 1 | -8 | 1 | -2 | -3 | 20
SMILES | OPRM1-OPRD1 ag | HTR5A ag ctr | MsrA inh | MOR-DOR inv ag | bovine MsrA act | HTR5A inv ctr
O=C(c1ccc(CN2CCOCC2)cc1)N1CCN(Cc2ccccc2)CC1 | -1 | 0 | -1 | 9 | -2 | -7
CCOC(=O)C(C)CC(C)C(=O)N1CCOCCN(C(=O)C(C)CC(C)C(=O)OCC)CCOCC1 (stereo not given) | 0 | 9.2* | -1 | -2 | 6 | -24
Cc1cccc(NC(=O)CN2C(=O)N/C(=C/c3ccc(C)s3)C2=O)c1 | 23* | 12* | 1 | -145 | -10 | -23
O=C(COc1cccc(Br)c1)N/N=C1\CCCc2ccccc21 | 0 | 14* | -1 | 3 | -2 | 3
COC(=O)CNC(=O)Cn1c(=O)n(Cc2ccc(F)cc2)c(=O)c2sccc21 | 0 | 11* | -1 | 2 | -8 | -42
CC(C)C[C@@H](CN1CCC[C@@H]1CN1C(=O)C(=O)NC[C@@H]1Cc1ccccc1)N1C[C@H](Cc2ccccc2)N(CC2CCCCCC2)C(=O)C1=O | -1 | 10* | 2 | 7 | -1 | -39
COc1nc(OC)nc(N2CCC(NC(=O)C(Cc3ccc(C(C)C)cc3)NC(C)=O)CC2)n1 (stereo not given) | -2 | 11* | 3 | 11 | -2 | 20
Nc1nc(=S)c2ncn([C@@H]3O[C@H](CO)[C@@H](O)[C@H]3O)c2[nH]1 | -2 | -5 | 4 | 10 | -1 | -24
Cc1cc(-n2nc(C)cc2C)n2nc(C)c(-c3ccc(Cl)cc3)c2n1 | -1 | 4 | -2 | 5 | 1 | -11
CCN=c1sc(C(=O)OC)cc(=O)n1CC | -1 | 11* | 1 | 5 | -3 | 0
CC(C)C[C@H]1COc2cc(NCCCN3CCOCC3)ccc2S(=O)(=O)N1 | . | . | -1 | . | . | .
Cc1occc1-c1nnc(SCC(=O)Nc2ccccc2)n1C | -2 | -2 | 1 | 8 | -5 | -4
C#CCNC(=O)C[C@H]1C[C@@]2(C(=O)OC)C(=C[C@H](C(C)(C)C)O[C@@H]2C)N(CCc2ccc(OC)c(OC)c2)C1=O | . | . | 1 | . | . | .
CCN1/C(=C/c2ccc3ccccc3[n+]2CC)C=Cc2ccccc21 | -6 | -12 | 1 | 32 | 1 | 43*
COc1cc(C2CC(c3cccs3)=NN2C(=O)CCl)ccc1OC(F)F (stereo not given) | 74* | 59* | 0 | -414 | -1 | -144
Cc1cc(CN2CCN(c3ncc(Cc4ccccc4)cn3)CC2)cc(C)c1O | . | . | 1 | . | . | .
CCCCNC(=O)CCSc1nc2nc(C)cc(C)n2n1 | -1 | -2 | . | 5 | 8.0* | -15
O=C1OC(N2CCN(C(=O)c3ccco3)CC2)c2ccccc21 (stereo not given) | -2 | 9.9* | -2 | 13 | -3 | -15
O=C1Nc2ccccc2C1=Nc1ccc(S(=O)(=O)Nc2nccs2)cc1 | 1 | 4 | 0 | -3 | -12 | -13
Cc1ccc(N/N=C2/CCCNC2=O)cc1 | -4 | 0 | 0 | 16 | -10 | -14
COc1ccc(C2Nc3ccccc3C(=O)N2c2ccccc2)cc1COc1ccccn1 (stereo not given) | -2 | 5 | 0 | 9 | -1 | 11
CC(C)Oc1ccccc1-c1nc(SCC(=O)O)n[nH]1 | 4 | 12* | -1 | -22 | -14 | -43
COc1cc(OC)c2c(=O)c3c(C(=O)O)c(O)ccc3oc2c1 | . | . | -1 | . | . | .
Cc1nc(N2CCCCC2)c2c(C)c(C(=O)Nc3cccc(C(F)(F)F)c3)sc2n1 | 10 | 14* | -1 | -68 | -2 | 0
